# GLS inhibitor: qHTS for Inhibitors of Glutaminase (GLS); GLS enzymatic activity, qHTS titration; 0.21% of 410,000 active; Potency, µM (titrated, usually from 45.5 µM), actives largely listed as inhibitors; Glutaminase kidney isoform, mitochondrial (Homo sapiens), O94925; AID 624170, 2012
#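 hKGA; 45 mM KH2PO4 pH 8.2 + 0.02% Tween-20; cpd via pin tool; 1 mM Gln soln; GluOx/HRP/Amplex Red; RT 30 min; fluor. t0 & final.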
# JMJD2A Tudor: qHTS Assay for Inhibitors of JMJD2A-Tudor Domain | AID 504339, 2011 | Lysine-specific demethylase 4A (Homo sapiens), O75164 | 4.4% of 390,000 active | AlphaScreen JMJD2A-Tudor / H3K4me3 peptide binding | Potency, µM (highest dose often 114 µM), usual class: inhibitors; further: nearly all actives have a fitted effect of over 50% in size
# HP1b chromo inh: HTS for Inhibitors of HP1-beta Chromodomain Interactions with Methylated Histone Tails; Chromobox protein homolog 1 (Homo sapiens), P83916; AlphaScreen HP1-beta / biotin-H3K9me3 peptide binding; Potency, µM (highest dose often 114 µM), usual class: inhibitors; 0.56% of 390,000 active; further: nearly all actives have a fitted effect of over 70% in size
# Target sequence (P83916 whole entry, looked up): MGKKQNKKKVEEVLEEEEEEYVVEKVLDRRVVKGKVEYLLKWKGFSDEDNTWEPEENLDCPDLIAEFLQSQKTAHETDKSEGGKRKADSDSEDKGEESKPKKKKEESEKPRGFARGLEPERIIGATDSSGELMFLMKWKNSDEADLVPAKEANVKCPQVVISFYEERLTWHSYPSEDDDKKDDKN
#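 AlphaScreen: HP1-beta (50 nM) preformed 30 min with biotin-H3(1-18)K9me3 peptide (50 nM) in PBS pH 7.4, 0.01% Tween-20. Compound added for 30 min at RT, then streptavidin donor/nickel chelate acceptor beads (10 ug/mL) for 30 min.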
# G9a block: qHTS Assay for Inhibitors of Histone Lysine Methyltransferase G9a. Potency, µM (series often up to 102 µM), actives largely listed as inhibitors. AID 504332, 2011. G9a H3K9 monomethylation, AlphaScreen, 2 h. Histone-lysine N-methyltransferase EHMT2 (Homo sapiens), Q96KQ7. 8.8% of 350,000 active; further: nearly all actives have a fitted effect of over 75% in size
# Target sequence (Q96KQ7 913-1193 limits assumed): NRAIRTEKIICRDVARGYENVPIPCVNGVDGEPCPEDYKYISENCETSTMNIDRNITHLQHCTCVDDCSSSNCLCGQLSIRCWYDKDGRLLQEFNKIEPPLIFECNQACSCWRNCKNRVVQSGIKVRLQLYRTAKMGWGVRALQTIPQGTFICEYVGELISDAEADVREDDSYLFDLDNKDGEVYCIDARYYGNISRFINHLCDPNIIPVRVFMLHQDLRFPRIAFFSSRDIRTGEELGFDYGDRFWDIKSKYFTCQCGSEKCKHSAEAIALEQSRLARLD
#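 Readings reflect AlphaScreen signal from monomethyl-H3K9 antibody detection. HMT at 20 nM; substrate b-H3K9 500 nM; cofactor SAM 20 uM; 2 h RT reaction; compounds tested as titrations in qHTS with 15 min preincubation.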
# BAZ2B block: qHTS Assay for Inhibitors of BAZ2B | Bromodomain adjacent to zinc finger domain protein 2B (Homo sapiens), Q9UIF8 | AlphaScreen BAZ2B-H3K14Ac peptide displacement | Potency, µM (top dose mostly 114 µM), usual class: inhibitors | 4.4% of 360,000 active; further: nearly all actives have a fitted effect of over 60% in size
#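 Multi-concentration screen (max 110 uM) measuring displacement of acetylated histone H3 peptide from BAZ2B by AlphaScreen, using 50 nM protein, 50 nM peptide and 10 ug/mL streptavidin donor plus Ni-chelate acceptor beads.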
# Hits are given with their value; . = inactive; ? = inconclusive; / = not tested or not shown; ! = a repeat was not active; [ ] = another dose, or the depositor's remark. Shown are actives, neighbours in structure and some others; about 10% of the full set was active somewhere. The call rests on the fitted dose curve; in most records, active means well fitted curve in the direction sought with a large enough effect; inconclusive means small, poorly fitted or top-dose-only effect, or another doubt; inactive means no such curve, though single readings can be large; an effect the other way counts as inactive or inconclusive.
SMILES,GLS inhibitor,JMJD2A Tudor,HP1b chromo inh,G9a block,BAZ2B block
CCOc1ccc(NC(=O)CN2CCC(n3cnc4cc(F)ccc43)CC2)cc1,.,.,.,?,.
COc1ccc2sc(N(CCCN(C)C)C(=O)c3ccc(S(=O)(=O)N4CCc5ccccc5C4)cc3)nc2c1,.,56µM,.,32µM,.
O=C(N/N=C\c1cc(Br)cs1)c1ccncc1,.,.,.,.,.
COc1ccc(NC(=O)/C(C#N)=C\c2ccc(Br)o2)cc1,.,56µM,.,/,?
COc1ccc(Nc2c3c(nc4ccc(NC(=O)/C=C/c5cc(OC)c(OC)c(OC)c5)cc24)CCCC3)cc1OC,.,?,.,15.8µM,10µM
C/C(=N/NC(=O)c1nnn(-c2nonc2N)c1CSc1ccc(C)cc1)c1ccncc1,.,/,/,/,/
COc1cccc(OC)c1OCCCOc1cccc2cccnc12,.,.,.,.,.
CC(C)c1nc2ccc(C(=O)NCc3ccc(N(C)C)cc3)cc2o1,.,?,.,16µM,?
COCCn1nnnc1C(CC(C)C)N1CCN(C(=O)c2ccco2)CC1 (stereo unspecified),.,.[11.4 µM],.,39.8µM,79.4µM
CCOC(=O)c1c(NC(=O)CSc2nnc(CNc3ccc(F)cc3)o2)sc(C(C)=O)c1C,.,.,.,.[2.33 µM],50µM
CCCCN(CC)CCNc1ncnc2onc(-c3ccc(Cl)cc3)c12,.,.,.,.,.
O=C(NC(Cc1ccccc1)C(=O)O)c1cccnc1Cl (stereo unspecified),.,.,.,.,.
COc1cccc(-c2nc(NC3CCNCC3)c3ccccc3n2)c1,/,/,/,.[0.501 µM],/
Cc1ccc(-n2c(N)c(C(=O)N3CCCCC3)sc2=S)cc1,.,?,15.8µM,8.91µM,?
Cc1cccc2c1cnn2C(=O)Nc1ccc(Br)cc1F,.,.,.,35.5µM,.
Cn1cc(/C=N/NC(=O)c2cc3cc(Br)ccc3o2)c2ccccc21,.,.,.,50µM,.
CN(C)Cc1c(O)ccc2c3c(c(=O)oc12)CCCCC3,.,.,.,.[12.7 µM],.
O=C(NCCc1cccs1)Nc1ccc2nc([C@@H]3O[C@H](CO)[C@@H](O)[C@H]3O)[nH]c2c1,.,/,/,/,/
COc1ccc(S(=O)(=O)NCCc2nnc3ccc(SCC(=O)Nc4ccc(C(F)(F)F)cc4)nn23)cc1,.,.,.,.,.
CC(=O)c1cccc(NC(=O)c2cnn(-c3cccc(C)c3)c2-n2cccc2)c1,.,.,.,.,.
O=c1[nH]c(N2CCCCC2)nc2ncn(Cc3ccccc3)c12,.,.[11.4 µM],.,.,.
O=C(CN1CCc2ccccc21)NCc1ccc2c(c1)OCO2,.,.,.,.,.
COc1ccccc1/C=C/C(=O)OCC(=O)NC1CCCCCCC1,.,.,.,/,/
COc1cc(OCc2ccccc2)c(CC(=O)O)c([N+](=O)[O-])c1,.,/,/,/,/
COc1ccc(OC)c(N)c1,.,?,?,31.6µM,50.1µM
SMILES,GLS inhibitor,JMJD2A Tudor,HP1b chromo inh,G9a block,BAZ2B block
CCOC(=O)c1nc(Nc2ccc(N3CCC(C)CC3)cc2)c2ccccc2n1,.,28.2µM,?,/,39.8µM
COC(=O)C1=CO[C@@H](O[C@@H]2OC(CO)[C@@H](O)[C@@H](O)[C@@H]2O)C2C1CC[C@]2(C)O (stereo partly specified),.,.,.,/,/
Cc1ccc(Nc2ncc3c(n2)CC(c2ccco2)CC3=O)c(C)c1 (stereo unspecified),.,.,.,50µM,.
Cc1cccc(N2CCN(C(=O)CN3C(=O)COc4ccc(S(=O)(=O)N5CCCCCC5)cc43)CC2)c1C,.,.,.,.,.
NS(=O)(=O)c1ccc(N=Nc2c(O)c(C(=O)O)cc3ccccc23)cc1,.,?,?,.[0.501 µM],40µM
CN(C)CCC(=O)c1ccc2c(c1)OCO2,.,?,.,1.8µM,.
Cc1cc(C(=O)O)ccc1-c1ccc(/C=C2\SC(=O)N(CC(=O)Nc3ccc4c(c3)OCO4)C2=O)o1,/,/,/,.[0.501 µM],17.8µM
CCOc1ccc(NC(=O)CSc2nnc(CNC(=O)c3ccco3)o2)cc1,.,.,.,.,.
O=c1cc[nH]c2c1ccc1c(=O)cc[nH]c12,.,?,.,45µM,.
COc1ccc(-n2cc(-c3ccccc3)[nH]c2=S)cc1,.,8.91µM,.,1.58µM,?
N#Cc1c(-c2ccc(F)cc2)cc(-c2cccs2)nc1SCC(=O)O,.,.,.,.,.
CN(C)S(=O)(=O)c1ccc(NC(=O)Cc2ccc(S(=O)(=O)N3CCOCC3)s2)cc1,.,.,.,56.2µM,?
COc1ccc(CN=C2NN=C(c3ccccc3)CS2)cc1,.,?,.,35.5µM,/
O=S(=O)(/N=C(/Nc1ccc(F)cc1F)c1ccccc1)c1ccc(Br)cc1,/,/,/,.,.
O=C(c1cccc(Cl)c1)N1c2ncnn2C2(CCCCC2)[C@@H]2CCCC[C@@H]21,.,.,.,.,.
CCN(C)C1CN(Cc2cn(Cc3cc(C)cc(C)c3)nn2)S(=O)(=O)C1 (stereo unspecified),.,/,/,/,/
CCOc1ccccc1NC(=O)c1cc2cc3cc(C)ccc3nc2s1,.,.,.,.,.
COC(=O)c1ccc(OCC(O)CNCC(c2ccc(OC)cc2)N(C)C)c(OC)c1 (stereo unspecified),.,1.78µM,.,?,50.1µM
CCOc1ccc(N(CC(=O)Nc2cc(Cl)ccc2C)S(C)(=O)=O)cc1,.,.,.,.,.
S=c1[nH]nc2ccccn12,.,6.3µM,?,/,/
CCCn1nnc(NC(=S)NC(=O)/C=C/c2ccco2)n1,.,28µM,.,22µM,.
COc1ccc(/C=N/Nc2nc(-c3ccc(C)cc3)c(NC(C)=O)s2)cc1OC,.,.,?,/,?
CCN(CC)C(=O)CC(c1ccc(OC)cc1)c1c(OC)cc(OC)c2c(-c3ccccc3)cc(=O)oc12 (stereo unspecified),/,?,.,/,/
COc1cc(/C=N/NC(=O)Cc2ccccc2)cc([N+](=O)[O-])c1O,.,.,.,/,.
O=C(NCc1cccnc1)c1ccc2c(=O)n(CCCN3CCCC3=O)c(=S)[nH]c2c1,/,?,.,39.8µM,?
Cc1ccc(C(=O)/C=C/c2cn(CC(O)CN3CCCCCC3)c3ccccc23)cc1 (stereo unspecified),.,50µM,.,?,?
Cc1cc(=O)n(CCO)c(O)c1C#N,.,?,.,?,?
Cc1ccc(S(=O)(=O)/N=C(/Sc2ccccc2C(=O)O)c2ccccc2)cc1,.,.,22µM!,/,.
O=C(N/N=C\c1cccnc1)c1cc(-c2ccc(Cl)s2)[nH]n1,.,56µM,.,32µM,50µM

# Source: PubChem BioAssay
